Assay outcomes as filed in PubChem.
The list is not random: actives were taken first. Their share in the collection is about 5.3%.
ALOX12 inhib = blocks human 12-lipoxygenase activity; P18054; purified 12-hLO, xylenol orange hydroperoxide absorbance; Potency, µM (top dose mostly 57.1 µM), for inactives: at the top dose activity change, negative = inhibition, usual class: inhibitors; 0.12% of 150,000 active; AID 1452; also: potency is read from the fitted curve at half-maximal effect; nearly all actives have a fitted effect of over 55% in size
Target sequence (P18054 whole entry, looked up): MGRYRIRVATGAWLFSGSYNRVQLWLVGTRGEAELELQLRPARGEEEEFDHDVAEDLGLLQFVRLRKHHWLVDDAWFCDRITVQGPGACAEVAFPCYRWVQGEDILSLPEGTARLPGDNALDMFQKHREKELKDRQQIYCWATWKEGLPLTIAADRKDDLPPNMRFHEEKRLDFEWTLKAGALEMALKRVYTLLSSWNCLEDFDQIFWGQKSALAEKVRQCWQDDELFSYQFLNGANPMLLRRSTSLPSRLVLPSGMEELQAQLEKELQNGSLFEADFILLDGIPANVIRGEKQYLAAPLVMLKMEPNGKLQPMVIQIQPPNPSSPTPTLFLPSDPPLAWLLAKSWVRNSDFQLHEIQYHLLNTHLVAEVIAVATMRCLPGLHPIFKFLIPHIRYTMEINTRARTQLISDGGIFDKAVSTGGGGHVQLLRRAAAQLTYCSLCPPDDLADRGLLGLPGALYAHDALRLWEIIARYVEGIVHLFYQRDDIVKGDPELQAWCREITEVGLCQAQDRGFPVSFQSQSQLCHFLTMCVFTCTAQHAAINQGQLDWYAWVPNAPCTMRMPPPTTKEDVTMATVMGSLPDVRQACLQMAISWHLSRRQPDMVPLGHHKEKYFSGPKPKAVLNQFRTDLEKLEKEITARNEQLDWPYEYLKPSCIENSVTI
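Lipoxygenase turnover measured by absorbance at 573 and 405 nm after Fe-XO development. Human 12hLO 150 nM, arachidonate 40 uM, pH 7.0 Hepes buffer with detergent; 15 min compound preincubation, 30 min reaction.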
ALOX15B inhib = 15-hLO-2 (ALOX15B) enzyme inhibition; O15296; purified 15hLO-2, xylenol orange hydroperoxide absorbance; Potency, µM (highest dose often 57.1 µM), for the others: top-dose activity change, negative = inhibition, most hits filed as inhibitors; 0.56% of 110,000 active; AID 881; also: potency is read from the fitted curve at half-maximal effect; nearly all actives have a fitted effect of over 60% in size
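Read-out: hydroperoxide product oxidises ferrous iron, measured as xylenol orange complex via the 573-to-405 nm absorbance ratio after 30 min. Reaction: 50 nM enzyme, 15 min compound preincubation, 45 uM arachidonic acid, 90 min RT, Hepes pH 7.5 with Triton X-100.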
HPGD inh = HPGD (human) dehydrogenase inhibition. Potency, µM, for the others: top-dose activity change, negative = inhibition, most hits filed as inhibitors. AID 894. 4.3% of 150,000 active. purified HPGD, NADH fluorescence kinetic, PGE2 substrate. P15428; active = well fitted inhibition curve with a large enough effect, not every such curve was filed as active; inconclusive = small, poorly fitted or top-dose-only effect, or another doubt; inactive = no such curve, though single readings can be large or run the other way; also: potency is read from the fitted curve at half-maximal effect
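NADH formation kinetics: reaction with 30 uM PGE2 and 1 mM NAD+ (final), 20 nM enzyme, Tris-HCl pH 8 with Tween 20, after 15 min compound preincubation at room temperature. Fluorescence change, last versus first of five reads.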
IMPase inh = membrane-permeable compound that blocks inositol monophosphatase. AID 901. 120,000 tested, under 10 active. P97697. inhibition (IP1 accumulation), % at 46.1 µM. CHO-M1 cells, IP1 accumulation, HTRF TR-FRET ratio; active = well fitted curve in the direction sought with a large enough effect in the signal ratio, not every such curve was filed as active; inconclusive = small, poorly fitted or top-dose-only effect, or a change in a side signal; inactive = no such curve, though single readings can be large or run the other way; the % refers to the signal ratio;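 also: cells stimulated with carbachol in lithium chloride buffer; plate controls were DMSO basal wells for no effect and reference inhibitor wells for full effect; higher means more IMPase inhibition seen as more IP1 and lower FRET ratio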
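CHO-M1, 2000 cells/well, cultured 16–30 h; cpd up to 46 uM; carbachol (50 uM solution, stimulation buffer w/ 50 mM LiCl, pH 7.4), 30 min 37C; IP-One TR-FRET, 10 min RT; Ex 320/Em 665, 620; Hill-fit AC50.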
IMPase Li inh = IMPase inhibition in cells with lithium potentiation; CHO-M1 cells, IP1 TR-FRET (IP-One), carbachol + lithium; Potency, µM (top dose mostly 59.4 µM), for the others: at the highest dose activity, negative = IMPase inhibition, usual class: inhibitors; 0.35% of 210,000 active;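 also: IP1 builds up when IMPase is blocked and the TR-FRET signal falls; potency is read from the fitted curve at half-maximal effect; plate controls were basal vehicle for no effect and high inhibitor control for full effect; nearly all actives have a fitted effect of over 50% in size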
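Concentration–response in CHO-M1 cells, lithium-potentiated; 30 min at 37C. IP1 detected by competitive TR-FRET after 10 min lysis at RT. Hill-fitted AC50.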
PNC inhibitor = perinucleolar compartment assembly inhibition; 3.1% of 140,000 active; PC3M PTB-GFP, PNC prevalence imaging, 16 h; active compounds read low; AID 2417; activity change (PNC), negative = inhibition, % at 10 µM;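 active = readout at or below -70, meaning at least 70% loss of cells showing the perinucleolar compartment, a nuclear body marking cancer cells; inconclusive = readout between -30 and a set limit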;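 also: plate controls were DMSO wells for no effect and camptothecin positive control wells for full effect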
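PC3M cells stably expressing PTB-GFP, 750–1000 cells/well, treated 16 h at 37 °C with compound (23 nl of library stock), in duplicate. After paraformaldehyde fixation and Hoechst stain, imaged at 20x; PNC prevalence scored by image analysis.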
* marks the source's active call; other numbers are inactive results; ? = inconclusive; . = no result shown; [ ] = another dose, or the depositor's remark. Unless noted, calls follow the shape of the dose curve; as a rule, active = well fitted curve in the direction sought with a large enough effect; inconclusive = small, poorly fitted or top-dose-only effect, or another doubt; inactive = no such curve, though single readings can be large; an effect the other way counts as inactive or inconclusive. Unless noted, % is scaled to controls: 0 for no effect and ±100 for the full control effect.

SMILES | ALOX12 inhib | ALOX15B inhib | HPGD inh | IMPase inh | IMPase Li inh | PNC inhibitor
COCCSc1ccccc1C(=O)Nc1cc(C)on1 | -26% | ? | 32µM* | -2 | 29%[38.3 µM] | ?
O=C(N/N=C/c1ccc(N2CCOCC2)o1)c1cccc(C(F)(F)F)c1 | -2% | . | ? | -1 | 34% | -100*
CCCN1C/C(=C/c2ccc3c(c2)OCO3)C(=O)/C(=C/c2ccc3c(c2)OCO3)C1 | -11% | . | -10% | -9 | 5% | -20
COc1ccc(OC)c(C2=Nn3c(nnc3-c3cc(OC)c(OC)c(OC)c3)SC2)c1 | -7% | -2% | -28% | 18 | 16%[38.3 µM] | -4
CSc1nnc(-c2ccccc2Cl)o1 | 11% | 3% | 32µM* | 6 | 17%[38.3 µM] | 55
O=C(c1cc(Br)ccc1O)c1cc(Br)ccc1O | 1%[11.4 µM] | -12%[11.4 µM] | 2.8µM* | . | 9% | .
COc1ccccc1-c1nnc2sc(COc3ccc(Cl)cc3Cl)nn12 | -4% | 50% | 1.3µM* | 5 | -13%[38.3 µM] | 54
CC(C)n1cc(/C=C2/NC(=O)N(c3cccc(Cl)c3)C2=O)c2ccccc21 | -7% | . | -20% | -3 | -1% | -100*
COc1cccc2c3c(c(=O)[nH]c12)CCC(C)(C)O3 | -2% | 3% | 16µM* | 5 | 35%[38.3 µM] | -16
CCn1c(=O)cc(SCC(=O)N2CCCCC2)c2ccccc21 | -1% | -13% | 7.9µM* | ? | -30%[38.3 µM] | -11
Cc1cn(C(=O)c2ccccc2)c(=S)n1-c1ccc(Cl)cc1 | -7% | . | ? | -1 | 9% | -100*
CCN(CC)c1ccc(/C=N/Nc2cccc(C)c2)c(O)c1 | -4% | . | 22µM* | 2 | -4% | ?
CN(Cc1ccccc1)C1CC(=O)N(c2ccc(C(=O)O)cc2)C1=O (configuration not stated) | 3% | 16% | -6% | -5 | -1%[38.3 µM] | -2
CCN(CC)S(=O)(=O)c1ccc(C)c(N=C=S)c1 | . | . | . | . | 16% | .
O=C1CC(c2ccco2)CC(O)=C1C=Nc1cc(Cl)ccc1Cl (configuration not stated) | -4% | . | -19% | . | -2% | -24
Cc1csc(SC(C)C(=O)Nc2ccc(Cl)cn2)n1 (configuration not stated) | -3% | -4% | -2% | -1 | 6%[38.3 µM] | 4
O=C(c1ccc(Cc2nc3ccccc3[nH]2)cc1)N1CCCCC1 | -1% | . | 16µM* | . | . | .
CC1CCc2c(sc3nnn(Cc4ccccc4)c(=O)c23)C1 (configuration not stated) | . | . | . | 21 | . | .
O=C(O)CCCC(=O)Nc1ccc(Cl)cc1 | . | . | . | . | 3% | .
COC(=O)c1cccc(NC(=O)c2cccnc2)c1 | 2% | -5% | -10% | 4 | -9%[38.3 µM] | 80
Cc1cccc(NC(=O)NCc2ccc3c(c2)cc(C)n3C)c1 | 12% | -10% | -17% | ? | ? | -108*
CCCS(=O)(=O)N1CCN(C(=O)COc2ccccc2)CC1 | 6% | 0% | -8% | 1 | 32%[38.3 µM] | ?
COc1ccc(OC)c(-n2c(SCC(N)=O)nnc2-c2c[nH]c3ccccc23)c1 | -8% | 5% | -16% | 1 | 3%[38.3 µM] | 23
CC(C)CCNC(=O)c1nnc(Cc2ccc(Cl)cc2)o1 | -1% | 6% | -4% | 1 | -8%[38.3 µM] | -110*
CN(C(=O)CCc1nc2ccccc2s1)c1ccccc1 | 4% | 1% | ? | -2 | 4% | -112*
SMILES | ALOX12 inhib | ALOX15B inhib | HPGD inh | IMPase inh | IMPase Li inh | PNC inhibitor
Cc1ccc(CCCC(=O)O)cc1C | -5%[11.4 µM] | -2%[11.4 µM] | -14% | . | -9% | .
O=[N+]([O-])c1ccc(N/N=C/c2c[nH]c3ccccc23)cc1 | -21% | ? | -3% | 4 | -10%[38.3 µM] | 29
Cc1ccc(-n2c(=S)[nH]c3sc4c(c3c2=O)CCC4)cc1 | . | . | . | . | 11µM* | .
CCOc1ccccc1CNS(=O)(=O)c1ccc2[nH]c(=O)sc2c1 | 2% | -6% | -22% | 6 | 49%[38.3 µM] | -107*
O=C(O)[C@@H]1CCCN1 | 1%[11.4 µM] | 2%[11.4 µM] | -5% | . | -6% | .
O=C(c1ccc(Br)s1)N1CCN(c2ncccn2)CC1 | -4% | -3% | -7% | 1 | -1%[38.3 µM] | ?
COCC(=O)Nc1nnc(COc2ccc(Cl)cc2)s1 | -4% | . | -18% | 16 | 14% | -18
CC(=O)c1sc(-c2ccc(Cl)cc2)nc1C | . | . | . | . | 5% | .
CC(C)CSc1nc2c(c(=O)[nH]c(=O)n2C)n1CC(O)COc1cccc2ccccc12 (configuration not stated) | -5% | -19% | 13µM* | -5 | -7%[38.3 µM] | 16
COc1ccccc1NS(=O)(=O)c1cc(NC(=O)C2CCCC2)ccc1N1CCOCC1 | . | . | . | . | 7% | .
CC1CC(C)(C)NC(=S)N1CC(=O)NCc1ccc2c(c1)OCO2 (configuration not stated) | . | . | . | . | 2% | .
CCn1c(=O)cc(SCC(=O)N2CCC(C)CC2)c2ccccc21 | 0% | -7% | 5µM* | -26 | -11%[38.3 µM] | -2
COc1cccc(-c2[nH]nc3c2C(c2ccsc2)C(C#N)=C(N)O3)c1 (configuration not stated) | 1% | . | ? | 8 | 1%[38.3 µM] | -20
Cc1cc(-c2nnc3sc(-c4ccc(Cl)cc4Cl)nn23)n[nH]1 | 3% | -21% | -27% | 7 | 10µM* | 3
CC1CCN(c2c(NCc3ccc(C(=O)NCCc4ccc(Cl)cc4)cc3)c(=O)c2=O)CC1 | -3% | . | ? | . | -2% | 2
O=C1CCCN1c1ccc(S(=O)(=O)Oc2ccc(Cl)cc2)cc1[N+](=O)[O-] | -12% | -8% | 7.9µM* | 7 | 29%[38.3 µM] | -3
CN1CCN(CC(=O)Nc2cccc3ccccc23)CC1 | 2%[11.4 µM] | -1%[11.4 µM] | -12% | . | 1% | .
Cc1cc(C)c(S(C)(=O)=O)c(Oc2ccc(F)cc2)n1 | 5% | -2% | -5% | 4 | -19%[38.3 µM] | 74
O=C(NCc1cccs1)C1CCC(=O)N1C1CCCCC1 (configuration not stated) | 5% | 4% | -6% | 3 | 3%[38.3 µM] | 51
O=c1ccsn1Cc1ccccc1 | -11% | ? | 20µM* | 11 | 26%[38.3 µM] | -8
O=c1cc(O)c2c(=O)n(C3CCCCC3)c3ccccc3c2o1 | -22% | -14% | -10% | -4 | -20%[38.3 µM] | 16
CC1CCN(C(=O)CSc2nnc(-c3ccc(S(=O)(=O)N4CCOCC4)cc3)n2C)CC1 | -2% | . | ? | 2 | 5% | -100*
CCCCCOc1ccc(NC(=O)CSc2cccc3cccnc23)cc1 | 2% | . | ? | . | 4% | ?
